In PubChem BioAssay AID624296 (National Center for Advancing Translational Sciences (NCATS), 2012):
The campaign covered roughly 350,000 compounds. About 9,900 (2.8%) were called active. A call without a number means that no potency is given here. About 15% were inconclusive and are not listed. Calls follow the shape of the dose curve; as a rule, active = well fitted activation curve with a large enough effect; inconclusive = small, poorly fitted or top-dose-only effect; inactive = no such curve, though single readings can be large or run the other way. This excerpt belongs to a sample that is enriched for actives.

assay: A quantitative high throughput screen for small molecules that induce DNA re-replication in MCF 10a normal breast cells.; also: nearly all actives have a fitted effect of over 50% in size; details: MCF 10A DNA re-replication, Hoechst nuclear intensity, 48 h; series mostly up to 46.1 µM
Potency is read from the fitted curve at half-maximal effect.

SMILES | Potency
Cc1ccccc1C(=O)Nc1ccccc1NC(=O)c1ccccc1C | inactive
C=CCn1c(SCC(=O)NCC2CCCO2)nc2sc(C)c(C)c2c1=O (centres undefined) | inactive
CCOC(=O)C(C)n1cnc2c(nnn2-c2cccc(OC)c2)c1=O (centres undefined) | inactive
O=C(Cn1cnc2c(OCc3ccccc3)ncnc21)NCc1nc2ccccc2[nH]1 | inactive
C[n+]1cccc(C(=O)O)c1 | inactive
CC(OC(=O)c1cc2ccccc2[nH]1)C(=O)N(C)c1ccccc1 (centres undefined) | inactive
CCOc1ccc(S(=O)(=O)N2CCN(C(=O)c3oc4ccccc4c3C)CC2)cc1 | inactive
CC(NC(=O)COC(=O)CCC(=O)c1ccc(Cl)cc1)c1ccccc1 (centres undefined) | inactive
c1ccc(-c2ccc(OCCN3CCOCC3)cc2)cc1 | inactive
Cc1nn(Cc2ccccc2)c(C)c1C(=O)N1CCN(CC(=O)Nc2ccccc2Cl)CC1 | inactive
CN(C(=O)COC(=O)c1cc(=O)[nH]c2ccccc12)C1CCCCC1 | inactive
Cc1ccc(NC(=O)C(C)OC(=O)C2CC3CCCC(C2)C3=O)cc1S(=O)(=O)N1CCOCC1 (centres undefined) | inactive
Cc1cccc(N2CCN(c3ccc(NC(=O)/C=C\C(=O)O)cc3)CC2)c1 | inactive
CCOC(=O)c1c(C)[nH]c2c1-c1ccccc1C(=O)C2=O | 1.3 µM (active)
COC(=O)c1cn(C(=O)c2ccc(Cl)cc2)c2ccccc12 | inactive
CC(OC(=O)c1cc2ccccc2o1)C(=O)Nc1ccc(N2CCOCC2)cc1 (centres undefined) | inactive
O=C(CSc1ccccc1)Nc1cc(Cl)ccc1Oc1ccccc1 | inactive
COc1ccc(S(=O)(=O)Nc2ccc3oc(C)c(C(C)=O)c3c2)cc1 | 5.17 µM (active)
O=C(CCl)NNc1nc(-c2ccccc2)c2cc(Cl)ccc2n1 | inactive
Cc1ccc(C(C[N+](=O)[O-])c2c(C)cc3ccccn23)cc1 (centres undefined) | 20.6 µM (active)
COC(=O)c1sc(N2CCN(Cc3ccccc3)CC2)nc1N | inactive
Cc1cc(C)n(-c2nnc(N3CCN(c4ccccc4)CC3)nn2)n1 | inactive
CCCCNc1c(-c2cccc(Sc3ccc(OC)cc3)c2)nc2ccccn12 | 18.4 µM (active)
Cc1cc(C)n(-c2ccc(Cl)c(C(=O)O)n2)n1 | inactive
C/C(=N\NC(=O)c1ccoc1C)c1ccccc1O | 7.31 µM (active)
Cc1cnc(NC(=O)c2ccc(Cl)nc2)s1 | inactive
COc1ccc(CNC(=O)COc2ccccc2C(=O)c2cnn(-c3ccccc3)c2)cc1OC | 13 µM (active)
COc1ccc(C(=O)Nc2cccc(S(C)(=O)=O)c2)cc1 | inactive
COc1ccc(-c2ccc3c(c2)C2CC3CCN2CCC#N)cc1 (centres undefined) | inactive
